Screening results deposited in PubChem BioAssay by Sanford-Burnham Center for Chemical Genomics.
Most compounds without a hit are left out; they make up all but 28% or so of the library.
Mac1 fbg enh – enhancers of human CD11b/CD18 binding to fibrinogen | activation, % at 10 µM | AID 1499 | K562 CD11b/CD18 adhesion to fibrinogen, ATPlite luminescence | 93,000 compounds, 0.07% hits;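 active means 10 µM primary screen giving 50% or more activity, confirmed by 40% or more on retest at that dose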
CYP2C19 inh – human CYP2C19 inhibition; P33261; CYP2C19 Supersomes, luciferin-H EGE luminescence, 30 min; inhibition, % at 5 µM; 96,000 compounds, 21% hits; AID 778;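 active means CYP2C19 inhibition above a set limit at 5 µM in the primary screen, cut at about 50% in these data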;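 further: plate controls were negative control wells for no effect and 2.5 mM tranylcypromine positive control for full effect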
CD11b adhes inh – CD11b/CD18-fibrinogen binding inhibition; AID 1497; 93,000 compounds, 0.54% hits; P05107+P11215; inhibition, % at 10 µM; K562 CD11b/CD18 adhesion to fibrinogen, ATPlite luminescence; Mn2+ added to activate the integrin;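 active means primary inhibition of 50% or more at 10 µM, then 40% or more on retest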
CYP2C9 inh – human CYP2C9 inhibition; P11712; CYP2C9 Supersomes, luciferin-H conversion, luminescence; inhibition, % at 5 µM; 96,000 compounds, 20% hits;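 active means blocking of liver enzyme CYP2C9 beyond about 50% at 5 µM, limit read from the data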
Target sequence (P11712 whole entry, looked up): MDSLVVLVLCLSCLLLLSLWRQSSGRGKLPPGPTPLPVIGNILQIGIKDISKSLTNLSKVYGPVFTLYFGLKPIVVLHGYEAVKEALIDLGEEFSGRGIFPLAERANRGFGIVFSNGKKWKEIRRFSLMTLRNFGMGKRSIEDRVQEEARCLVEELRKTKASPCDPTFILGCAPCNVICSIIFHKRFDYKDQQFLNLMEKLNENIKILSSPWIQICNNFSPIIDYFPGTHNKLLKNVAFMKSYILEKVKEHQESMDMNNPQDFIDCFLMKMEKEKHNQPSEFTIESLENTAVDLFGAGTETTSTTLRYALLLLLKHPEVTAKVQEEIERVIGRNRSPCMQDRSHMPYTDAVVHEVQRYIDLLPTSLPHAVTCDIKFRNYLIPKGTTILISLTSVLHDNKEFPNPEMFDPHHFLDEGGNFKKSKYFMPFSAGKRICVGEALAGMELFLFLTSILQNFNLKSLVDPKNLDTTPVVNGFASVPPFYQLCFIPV
CYP2C19 activ – cytochrome P450 2C19 (human) activation; 96,000 tested, under 10 active; activation factor at 5 µM; P33261; recombinant CYP2C19, luciferin-H EGE luminescence; stronger effect = higher value; 0 = fully inhibited enzyme, 1 = untreated enzyme;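 active means activation factor of at least 2 at 5 µM in the primary screen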;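 further: 0 = wells with 2.5 mM tranylcypromine and 1 = vehicle-only wells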
CYP2C9 activ – activators of human CYP2C9; P11712; recombinant CYP2C9, luciferin-H conversion, luminescence; stronger effect = higher value; factor 1 = untreated enzyme, 0 = blocked; activation factor at 5 µM; 96,000 compounds, 1.4% hits; AID 1024;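 active means activation factor of 2 or more for CYP2C9 at a 5 µM dose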;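 further: 0 = sulfaphenazole-blocked wells and 1 = vehicle-only wells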
Active calls of the source: *; · = not tested or not shown.

SMILES	Mac1 fbg enh	CYP2C19 inh	CD11b adhes inh	CYP2C9 inh	CYP2C19 activ	CYP2C9 activ
CCc1ccc(C2CC(c3ccc(Cl)cc3)=NNC2=O)cc1 (stereo not drawn)	-3	84*	0	40	0.2	0.6
Cc1cc(Cl)ccc1NC(=O)CSc1nnc(Cc2cccs2)n1Cc1ccco1	·	61*	·	49	0.4	0.5
O=C(NCc1ccco1)c1cc(S(=O)(=O)N2CCCc3ccccc32)ccc1Cl	-4	81*	-3	40	0.2	0.6
O=C1NC(c2ccccc2)=C(c2nc3ccccc3s2)C(c2ccccc2)N1 (stereo not drawn)	0	71*	-6	91*	0.3	0.1
CC(=O)c1cc(C#N)c(SCC(=O)OC(C)(C)C)nc1C	-2	36	16	18	0.6	0.8
COc1cccc(CN2CCCN(S(=O)(=O)c3ccc(Br)cc3)CC2)c1	0	79*	-2	0	0.2	1
COc1ccc(S(=O)(=O)N2CCCC(C(=O)Nc3cccc(C(C)=O)c3)C2)cc1 (stereo not drawn)	-5	41	-10	31	0.6	0.7
COC(=O)c1c(NC(=O)C2CC=CCC2C(=O)O)sc(C)c1C (stereo not drawn)	-1	21	-20	71*	0.8	0.3
Cn1c(Cn2c(=O)sc3ccccc32)nnc1SCc1cccnc1	9	42	-14	1	0.6	1
COc1ccc(N(CC(=O)Nc2ccc3c(c2)OCO3)S(C)(=O)=O)c(OC)c1	1	16	1	69*	0.8	0.3
CC1=C2C(CCS2(=O)=O)CC2(C1)C(=O)OC(C)(C)OC2=O (stereo not drawn)	-1	82*	-16	3	0.2	1
O=c1c(-c2nc3ccccc3s2)cccn1Cc1ccc(Cl)c(Cl)c1	-4	-13	42	74*	1.1	0.3
CCOC(=O)c1nnn(-c2nonc2N)c1-c1cccs1	0	68*	-2	4	0.3	1
COc1cccc(NS(=O)(=O)c2c(C)n(C)c(=O)n(C)c2=O)c1	-2	15	18	0	0.8	1
O=C(O)CCc1n[nH]c(=S)[nH]c1=O	-3	-2	-6	-12	1	1.1
O=S(=O)(Cc1ccccc1)N1CCN(Cc2ccc3c(c2)OCO3)CC1	1	91*	-10	54*	0.1	0.5
C/C(NCCCn1ccnc1)=C(\C#N)C(N)=O	0	10	-6	-2	0.9	1
O=C1c2cccnc2C(=O)N1Cc1ccc(F)cc1	·	18	·	3	0.8	1
CCOc1ccc(N2C(=O)/C(=C/c3cc(OC)c(OC)c(OC)c3)N(CC(=O)OC)C2=S)cc1	·	54*	·	42	0.5	0.6
CC(C)(C)OC(=O)NCCCCCc1nnc(SCC(=O)Nc2cccc(Cl)c2)o1	-10	93*	101	90*	0.1	0.1
CCCCCC(=O)Nc1ccc2oc(-c3cncc(Br)c3)nc2c1	57	46	-14	8	0.5	0.9
CC1CCCCC1NC(=O)Cn1ncc2ccccc21 (stereo not drawn)	-5	31	0	-2	0.7	1
Cc1ccc(C2C(=O)N(C3CCCC3)CC(=O)N2CC2COc3ccccc3O2)cc1 (stereo not drawn)	·	10	·	-8	0.9	1.1
CC(C)OC(=S)N/C(=N\S(=O)(=O)c1ccccc1)c1ccccc1	2	32	-28	61*	0.7	0.4
O=C(CSc1nnc(-c2ccccc2)o1)NC1CCCCC1	4	83*	-18	48	0.2	0.5
SMILES	Mac1 fbg enh	CYP2C19 inh	CD11b adhes inh	CYP2C9 inh	CYP2C19 activ	CYP2C9 activ
CC(C)(C)NS(=O)(=O)c1ccc(CCC(=O)O)cc1	1	23	-17	-6	0.8	1.1
Cc1ccc(CNC(=O)Cc2cccs2)cc1	-1	90*	5	-4	0.1	1
COc1ccc(S(=O)(=O)NCc2ccco2)c2ccccc12	3	47	0	-104	0.5	2*
Clc1ccc(OCCOCCN2CCCCC2)c(Br)c1	-5	30	-3	11	0.7	0.9
CCOC(=O)C1=C(C)NC2=C(C(=O)CCC2)C1c1cccs1 (stereo not drawn)	7	74*	-29	64*	0.3	0.4
COc1ccc(CNC(=O)c2cnc3n(c2=O)CCS3)cc1	-2	23	-4	10	0.8	0.9
COC(=O)Cc1c(O)ccn(Cc2cccc3ccccc23)c1=O	·	64*	·	47	0.4	0.5
CCOc1ccccc1N1CCN(C(=O)c2cc[n+]([O-])cc2)CC1	-4	80*	-6	-6	0.2	1.1
C=CCOC(=O)C1=C(C)NC(SCC(=O)Nc2ccc(C)c(Cl)c2)=C(C#N)C1c1ccco1 (stereo not drawn)	19	52*	6	79*	0.5	0.2
CCOC(=O)N1CCN(C(=O)c2ccc(N(C)S(C)(=O)=O)cc2)CC1	8	-5	-5	-4	1.1	1
O=C(Nc1ccc(Cl)cc1)c1cc2nc(-c3ccco3)cc(C(F)(F)F)n2n1	4	17	12	71*	0.8	0.3
CCOC(=O)c1[nH]cc(-c2ccccc2)c1N1CCOCC1	·	93*	·	31	0.1	0.7
CCOc1cc(C(=O)Nc2ccccc2N2CCN(S(C)(=O)=O)CC2)cc(OCC)c1OCC	1	20	-16	20	0.8	0.8
COc1ccc(C(=O)C(CN2CCOCC2)c2ccccc2)cc1 (stereo not drawn)	-2	56*	2	-1	0.4	1
O=C(CSc1nc(Cc2ccccc2)nc2ccccc12)Nc1nc2c(s1)CCCC2	-1	85*	24	93*	0.2	0.1
CCn1c(=O)n(CC)c2cc(S(N)(=O)=O)ccc21	10	2	-3	9	1	0.9
CN(C1CCCCC1)S(=O)(=O)Cc1ccccc1	2	54*	3	16	0.5	0.8
Cc1ccc(CNC(=O)C2CCCN(S(=O)(=O)c3c(C)noc3C)C2)cc1 (stereo not drawn)	-2	-13	-10	-4	1.1	1
Cc1nc2c(Cl)cccc2[nH]1	-3	3	-11	3	1	1
Cc1nn(C)c(C(=O)Nc2ccn(Cc3c(F)c(F)cc(F)c3F)n2)c1[N+](=O)[O-]	-4	46	11	49	0.5	0.5
COc1ccc(S(=O)(=O)NCc2ccc3c(c2)OCO3)cc1C(=O)O	·	-11	·	-44	1.1	1.4
COc1cc(CN2CCC(C(=O)N3CCN(c4ccccc4F)CC3)CC2)cc(OC)c1O	-3	5	1	70*	0.9	0.3
O=C(CCCN1C(=O)c2ccccc2C1=O)NC1CCCCCC1	-3	44	3	39	0.6	0.6
